Data taken from publication PMC4552634, “A New Set of Chemical Starting Points with Plasmodium falciparum Transmission-Blocking Potential for Antimalarial Drug Discovery” (PLoS ONE, 2015).
About 3,200 (25%) of roughly 13,000 compounds showed an effect of 50% or more. The list shows a part of the results.

test system: P. falciparum stage V gametocytes; set-up: BacTiter-Glo ATP luminescence viability of purified stage V gametocytes in 384-well plates, per cent inhibition versus DMSO; conditions: 48 h, 5 µM; inhibitor

Compound | % Inhibition [%]
CCOc1cc(C(=O)NC2CC(C)(C)NC(C)(C)C2)ccc1-c1nc2ccc(Cl)cc2[nH]1 [TCMDC-140404] | 39.53
Cc1c(S(=O)(=O)Nc2ccc3nccc(N4CCN[C@H](C)C4)c3c2)sc2ccc(Cl)cc12 [TCMDC-139483] | -5.538
O=C(Nc1ccc(-c2ccccc2)cc1)Nc1cccc(Cn2nc(Cl)c(N3CCCNCC3)cc2=O)c1 [TCMDC-141695] | 3.325
O=C(O)C(F)(F)F.O=C1CCCN1CCCNCc1ccc(-c2ccc(-c3nc4cc(C(F)(F)F)ccc4[nH]3)cc2)cc1 [TCMDC-132760] | 37.39
Cc1cc(NN=CC=Cc2ccccc2)c2ccccc2n1 [TCMDC-142074] | -83.64
Cc1[nH]c(C)c(-c2ccc(Oc3ccc(Cl)c(Cl)c3)cc2)c(=O)c1Cl [TCMDC-137396] | 73.66
OC(CNc1ccnc(Nc2ccc(Cl)cc2)n1)c1ccc(C(F)(F)F)cc1 (stereo not drawn) [TCMDC-136597] | -19.72
c1ccn2c(-c3ncnc(NCc4ccc5c(c4)CCO5)n3)cnc2c1 [TCMDC-135175] | 28.7
O=C(/C=C/c1ccc2ccccc2c1)NC1CCC(CN2CCC(c3c[nH]c4ccccc34)CC2)CC1 (stereo not drawn) [TCMDC-139707] | 26.41
CN(C)CC(=O)N(Cc1ccc(Cl)c(Cl)c1)Cc1csc(-c2ccc(CNCc3ccccc3)cc2)n1 [TCMDC-141814] | 21.62
Cc1cccc2[nH]c(-c3ccc(-c4ccc(CNCc5ccccc5)cc4)cc3)nc12 [TCMDC-132701] | -18.64
CCN(CC)CCOc1ccc(C(O)(C#CC(O)(c2ccccc2)c2ccc(OCCN(CC)CC)cc2)c2ccccc2)cc1 (stereo not drawn) [TCMDC-137197] | 109.6
CN1CCN(c2ccnc3ccc(NC(=O)Nc4cccc5c(C#N)cccc45)cc23)CC1 [TCMDC-139344] | -1.771
N#Cc1ccc(N2CCN(Cc3cccc(-c4ccc(-c5nc6cc(C(F)(F)F)ccc6[nH]5)cc4)c3)CC2)nc1.O=C(O)C(F)(F)F [TCMDC-133112] | -19.5
CC(=O)c1cccc(NC(=O)C2c3ccccc3C(=O)N(CC(C)C)C2c2cccs2)c1 (stereo not drawn) [TCMDC-124756] | 54.72
O=C(Nc1cccc(-c2cccc(-c3nc4ccccc4[nH]3)c2)c1)Nc1ccc(F)c(F)c1F [TCMDC-133226] | -1.107
COc1cccc(CN2Cc3ccccc3OC3(CCN(Cc4c[nH]c5cnccc45)CC3)C2)c1 [TCMDC-133378] | 19.44
COc1ccccc1COc1c(C)nc(N)nc1N [TCMDC-131356] | -14.22
CC(Cc1ccc(S(=O)(=O)N(C(C)C)C(C)C)cc1)NCC(O)c1cccc(C(F)(F)F)c1 (stereo not drawn) [TCMDC-131526] | 19.58
O=C(NNC(=O)c1ccc(CCN2CCC(c3nc(COCC(F)(F)F)c(-c4ccc(F)cc4)o3)CC2)cc1)Nc1ccc(Oc2ccccc2)cc1 [TCMDC-131906] | -12.54
O=C(Nc1ccc(C(=O)OCC(c2ccccc2)c2ccccc2)cc1)N[C@@H](Cc1ccc(O)cc1)C(=O)NC1CCN(Cc2ccc(O)cc2)C1 (stereo partly drawn) [TCMDC-135362] | 9.298
O=C(Nc1ccc(OC2CCN(Cc3ccccc3)C2)c(Cl)c1)c1ccc(F)cc1 (stereo not drawn) [TCMDC-133972] | 8.518
COc1cc(CCNC(=O)Cc2ccc3ccccc3c2)ccc1OCc1ccccc1 [TCMDC-137227] | 57.44

Compound | % Inhibition [%]
COc1cc(Nc2ccnc3cc(-c4nccs4)ccc23)ccc1OCCCc1nc2ccccc2[nH]1 [TCMDC-138339] | -6.497
Cc1ccc(OCC2CCN(c3ncc(C(=O)NCCCN4CCCC4=O)cc3Cl)CC2)cc1 [TCMDC-134056] | 53.1
O=C(Nc1cccc(Cl)c1)c1cc2ccccc2cc1O [TCMDC-124171] | 9.946
Cc1cccc2[nH]c(-c3cccc(-c4ccc(NC(=O)C5CCN(C)CC5)cc4)c3)nc12 [TCMDC-132189] | 100.5
O=C(Nc1cccc(-c2nn3ccccc3c2-c2ccnc(Nc3ccccc3)n2)c1)c1cc(F)ccc1F [TCMDC-135823] | -54.26
CS(=O)(=O)Nc1cccc(-c2cnc3[nH]cc(-c4ccc(C(=O)O)cc4)c3c2)c1 [TCMDC-136215] | -36.34
CN1CCN(CCCNCc2ccccc2-c2cccc(CNCc3ccc4c(c3)OCO4)c2)CC1 [TCMDC-140476] | 103.3
COC(=O)c1ccc(CC(C)NCC(O)c2ccc(Cl)c(Cl)c2)cc1 (stereo not drawn) [TCMDC-131431] | 21.35
O=C(Nc1cccc(Cl)c1Cl)N[C@H]1CCN(CCCCCNC(=O)C2CC2c2ccc(Cl)c(Cl)c2)C1 (stereo partly drawn) [TCMDC-136267] | -46.93
Cc1cc(CN2CCC(N3CC(c4ccccc4)(c4ccccc4)OC3=O)C2)ccc1O (stereo not drawn) [TCMDC-136072] | -30.84
Cc1cc(C=C(P(=O)(OC(C)C)OC(C)C)P(=O)(OC(C)C)OC(C)C)c2ccccc2c1O [TCMDC-138940] | 80.96
O=C(Nc1cccc(CN2CCCN(Cc3cccc(Cl)c3)CC2)c1)c1ccc(Cl)c(Cl)c1 [TCMDC-141822] | 77.55
COc1cc(CN2CCC(NC(=O)[C@H](Cc3ccccc3)NC(=O)Nc3ccc(Oc4ccccc4)cc3)C2)ccc1O (stereo partly drawn) [TCMDC-140500] | -15.62
COc1ccc(CNc2ncc(-c3ccsc3)c(-c3nccs3)n2)cc1OC [TCMDC-125369] | 23.78
c1ccc(CCNc2nc(NCC(c3ccccc3)c3ccccc3)c3[nH]cnc3n2)cc1 [TCMDC-131858] | -2.796
O=C(Cn1c(CCc2cccc(F)c2F)cc(=O)c2cccnc21)N(CCCn1ccnc1)Cc1ccc(-c2ccc(C(F)(F)F)cc2)cc1 [TCMDC-141469] | 1.607
Cc1cc(C)c(NC(=O)N2CCCN(CCCCCNC(=O)/C=C/c3ccc(Cl)c(Cl)c3)CC2)c(C)c1 [TCMDC-135753] | 28.16
Oc1ccc2ccccc2c1CNCCC1CCCCC1 [TCMDC-137605] | -1.678
O=C(Nc1cccc(C(F)(F)F)c1)c1ccc(S(=O)(=O)NC2CCN(CC3CCCCC3)CC2)cc1 [TCMDC-132773] | 84.32
Cc1cc(C(=O)Nc2ccc3c(c2)CCN3C2CCN(Cc3ccc(F)cc3Cl)C2)no1 (stereo not drawn) [TCMDC-135081] | 2.936
CN1CCN(c2ccnc3ccc(NC(=O)Nc4cccc5ccccc45)cc23)CC1 [TCMDC-139346] | 6.615
CCCCCN1CCN(Cc2cccc(NC(=O)c3ccc(Cl)c(Cl)c3)c2)CC1 [TCMDC-134616] | -65.82
OCC1CCN(Cc2cccc(C#Cc3cc4ncnc(Nc5ccc(OCc6cccc(F)c6)c(Cl)c5)c4s3)n2)CC1 [TCMDC-138841] | 11.44

Compound | % Inhibition [%]
Cc1cccc2[nH]c(-c3cccc(-c4cccc(CNCc5ccccc5)c4)c3)nc12 [TCMDC-132713] | 10.68
Cc1ccccc1C1CCN(C2CCC(NC(=O)c3csc(-c4cccc(Cl)c4)n3)CC2)CC1 (stereo not drawn) [TCMDC-134104] | -68.67
COc1cc2c(cc1OCCN1CCC(N3CCCCC3)CC1)N(C(=O)/C=C/c1ccccc1OC(F)(F)F)CC2 [TCMDC-141018] | 57.17
Cc1cc(C2CCN(CCCCNC(=O)c3ccc(NC(=O)c4ccc(Cl)cc4)cc3)CC2)c(C)cc1OCc1nccn1C [TCMDC-138326] | 1.081
CCOc1cc(C)ccc1C1CCN(CCCCNC(=O)c2nc(-c3ccc(C(F)(F)F)cc3)[nH]c2C)CC1 [TCMDC-138585] | -10.92
O=C(Nc1cccc(-c2ccc(-c3nc4ccccc4[nH]3)cc2)c1)c1ccncc1 [TCMDC-136962] | -14.71
CCCCCN1CCCC(NS(=O)(=O)c2ccc(C(=O)Nc3ccc(C(F)(F)F)cc3)cc2)C1 (stereo not drawn) [TCMDC-133677] | 16.66
Oc1ccc2ccccc2c1CNC1CCCCCC1 [TCMDC-137607] | 9.064
CCc1nc(N)nc(N)c1-c1cccc(Cl)c1 [TCMDC-137371] | -15
COc1cccc(C(=O)C2CC2CN(C)CCC(O)c2ccc(Cl)c(Cl)c2)c1 (stereo not drawn) [TCMDC-136793] | 24.64
Cc1ccccc1CNc1ccc2nc(N)nc(N)c2c1 [TCMDC-135439] | 74.86
CCOc1cc(C(=O)NC2CCN(Cc3ccccc3)C2)ccc1-c1nc2ccc(Cl)cc2[nH]1 (stereo not drawn) [TCMDC-140911] | -5.376
Cc1cc(NCCC(=O)NCCc2ccccc2)nc(NCCc2ccc(F)cc2)n1 [TCMDC-134782] | 63.79
O=C(/C=C/c1ccc(Cl)c(Cl)c1)NCCCCCN1CCC(NC(=O)Nc2ccc(F)cc2F)CC1 [TCMDC-135712] | 11.66
O=C1C[C@@H]([S+]([O-])Cc2nccs2)N1CCOCCCCCCc1ccc(Cl)cc1 (stereo partly drawn) [TCMDC-139269] | 27.24
CCOc1ccc(N2C(N)=NC(N)=NC2(C)C)cc1 [TCMDC-124280] | 3.734
CCCCn1c(C(C)Oc2ccc(Cl)cc2Cl)nc2cc(S(N)(=O)=O)ccc21 (stereo not drawn) [TCMDC-125564] | 8.97
Oc1cccc(Nc2nc(NCc3ccccc3)c3ccccc3n2)c1 [TCMDC-125640] | 36.33
Cc1cc(N[C@@H](Cc2ccccc2)C(=O)NCc2cccc(F)c2)nc(NCCc2cccnc2)n1 [TCMDC-134817] | 63.38
OC(CNc1ccnc(Nc2cccc(Cl)c2)n1)c1cccc(F)c1 (stereo not drawn) [TCMDC-136573] | -70.46
Cc1ccccc1N1CCN(c2ncc(C(=O)NC3CC3)cc2Cl)CC1 [TCMDC-134602] | 6.226
CCC(C)(C)n1c(C)cc2c3c(N)nc(N)nc3ccc21 [TCMDC-137307] | 10.01
CCCCOC(=O)C1=C(C)NC2=C(C(=O)CC(c3ccc(OC)c(OC)c3)C2)C1c1ccc(O)cc1 (stereo not drawn) [TCMDC-125635] | 28.36
